Assay results reported in PubChem BioAssay (NCATS).
Records with an inconclusive call do not appear. Activity calls are given as the source filed them. Calls come from the whole dose curve; as a rule, active = well fitted curve in the direction sought with a large enough effect; inconclusive = small, poorly fitted or top-dose-only effect, or another doubt; inactive = no such curve, though single readings can be large; an effect the other way counts as inactive or inconclusive.

Assays:
[1] = target: Glutathione peroxidase 1 (Homo sapiens) (UniProt P07203); assay: Primary qHTS Assay for Inhibitors of Recombinant Selenoprotein Glutathione Peroxidase 1 (GPX1) (AID 1845191); note: nearly all actives have a fitted effect of over 65% in size; for activity, negative = inhibition: % is set by controls: 0 for no effect and ±100 for the full control effect
Sequence of Glutathione peroxidase 1 (Homo sapiens) (P07203 whole entry, looked up): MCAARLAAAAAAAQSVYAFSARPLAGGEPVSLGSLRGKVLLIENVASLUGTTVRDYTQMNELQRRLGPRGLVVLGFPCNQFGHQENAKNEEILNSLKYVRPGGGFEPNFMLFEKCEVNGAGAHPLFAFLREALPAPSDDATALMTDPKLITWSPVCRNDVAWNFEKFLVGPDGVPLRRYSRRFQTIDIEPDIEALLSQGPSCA
In short: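 NADPH consumption tracked by fluorescence at 340/450 nm between t=0 and t=15 min, room temperature. Final mix: 10 nM GPX1, 100 nM glutathione reductase, 1 mM GSH, 0.5 mM NADPH, 0.5 mM cumene hydroperoxide, 0.01% BSA; 30 min compound–enzyme preincubation.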

[2] = target: Phospholipid hydroperoxide glutathione peroxidase GPX4 (Homo sapiens) (UniProt P36969); assay: Primary qHTS Assay for Inhibitors of Recombinant Selenoprotein Glutathione Peroxidase 4 (GPX4) (AID 1845192); note: nearly all actives have a fitted effect of over 65% in size; for activity change, negative = inhibition: series mostly up to about 50 µM; % is set by controls: 0 for no effect and ±100 for the full control effect
Sequence of Phospholipid hydroperoxide glutathione peroxidase GPX4 (Homo sapiens) (P36969 whole entry, looked up): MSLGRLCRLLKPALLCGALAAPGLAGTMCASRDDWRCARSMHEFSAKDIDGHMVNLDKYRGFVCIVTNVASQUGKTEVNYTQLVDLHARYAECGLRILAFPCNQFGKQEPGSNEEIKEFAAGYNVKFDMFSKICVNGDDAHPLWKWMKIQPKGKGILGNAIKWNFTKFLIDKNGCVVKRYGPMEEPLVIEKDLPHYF
In short: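 NADPH consumption followed by fluorescence at 340/450 nm, t=0 and after 15 min at room temperature. Reaction started with cumene hydroperoxide (0.5 mM final) after 30 min compound–GPX4 preincubation; final 200 nM GPX4, 100 nM GR, 1 mM GSH, 0.5 mM NADPH.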

[3] = target: Luciferin 4-monooxygenase (Photinus pyralis) (UniProt P08659); assay: Primary firefly luciferase (FLuc) qHTS assay for identification of artifact compounds. (AID 1845220); note: nearly all actives have a fitted effect of over 60% in size;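 for activity change, negative = inhibition: series mostly up to about 54 µM; plate controls were DMSO vehicle for no effect and no enzyme for full effect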
In short: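 Cell-free, 1536-well qHTS. Buffer pH 7.6 with 0.01% Tween-20 and 0.05% BSA; 10 uM D-luciferin, 10 uM ATP; 10 nM P. pyralis luciferase; luminescence after 5 min.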

[4] = Primary fluorescence-based thiol-reactive (MSTI) qHTS assay for identification of artifact compounds. (AID 1845221); note: nearly all actives have a fitted effect of over 65% in size; note: potency is the fitted concentration of half-maximal effect;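 for activity change, negative = thiol reactive: series mostly up to about 54 µM; thiol-reactive compounds lower the probe fluorescence signal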
In short: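 A multi-concentration qHTS design tested compounds against 4 uM MSTI, pH 7.4 phosphate-buffered saline. Plates were protected from light for 1 h at room temperature before imaging fluorescence.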

[5] = test system: Nanoluciferase (engineered Oplophorus gracilirostris luciferase); assay: Primary Nanoluciferase (NLuc) qHTS assay for identification of artifact compounds. (AID 1845222);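 note: series mostly up to about 54 µM; 0% = DMSO and -100% = no enzyme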
In short: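 Compounds are pinned into diluted (1:55) conditioned medium of NLuc-expressing S16 cells and held 15 min at room temperature protected from light. Nano-Glo substrate follows, and luminescence is read 5 min later.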

CC1NC(=O)C(Cc2c[nH]c3ccccc23)NC1=O (stereo not given)
inactive: Potency [1] | Potency [2] | Potency [3] | Potency [4] | Potency [5]

O=C(/C=C/c1ccccc1)OCC1=CC[C@@H]2C(C(=O)O)=CO[C@@H](O[C@@H]3O[C@H](CO)[C@@H](O)[C@H](O)[C@H]3O)[C@H]12
inactive: Potency [1] | Potency [2] | Potency [3] | Potency [4] | Potency [5]

C=C1CCC2C(C)(C)C(O)CCC2(C)C1CCC(C)CCOC(=O)CCC(=O)O (stereo not given)
inactive: Potency [1] | Potency [2] | Potency [3] | Potency [4] | Potency [5]

CC1=C2C(=O)O[C@@H](c3ccoc3)[C@]2(C)CCC1
inactive: Potency [1] | Potency [2] | Potency [3] | Potency [4] | Potency [5]

C=C(C)C(C)C1OC23CC4(CO2)C(CCC2C5(C)CCC(OC6OCC(O)C(OC7OC(CO)C(O)C(OC8OCC(O)C(O)C8O)C7O)C6OC6OC(CO)C(O)C6O)C(C)(C)C5CCC24C)C3C(C)(O)C1OC(C)=O (stereo not given)
inactive: Potency [1] | Potency [2] | outcome [3] inactive [at 11.6 µM] | activity change, negative = thiol reactive [4] 644% [at 11.5 µM] | activity, negative = inhibition [5] 3.65% [at 11.6 µM]

COC(=O)CC[C@@H](C)[C@H]1CC[C@H]2[C@@H]3CC(=O)[C@H]4C[C@H](OC(C)=O)CC[C@]4(C)[C@H]3CC[C@]12C
inactive: Potency [1] | Potency [2] | Potency [3] | Potency [4] | Potency [5]

CN1C(=O)c2ccccc2-n2c(nc3ccccc3c2=O)[C@@]12O[C@H]2c1ccccc1
inactive: Potency [1] | Potency [2] | Potency [3] | Potency [4] | Potency [5]

COC1=CC(=O)O[C@@H](/C=C/c2ccccc2)[C@@H]1O
inactive: Potency [1] | Potency [2] | Potency [3] | Potency [4] | Potency [5]

C=C(C(=O)OC)C1CCC2(C)C(O[C@@H]3O[C@H](CO)[C@@H](O)[C@H](O)[C@H]3O)CC(=O)C(C)C2C1O (stereo not given in full)
inactive: Potency [1] | Potency [2] | Potency [3] | Potency [5]
active: Potency [4] 4.12 µM

COc1cc(CCc2ccccc2)c(C(=O)O)c2c1CC(C(C)(C)O)O2 (stereo not given)
inactive: Potency [1] | Potency [2] | Potency [3] | Potency [4] | Potency [5]

C[C@@H]1O[C@@H](O[C@@H]2[C@@H](O)[C@@H](O)[C@H](O[C@@H]3[C@@H](O)[C@@H](O[C@]4(CO)O[C@H](CO)[C@@H](O)[C@@H]4OC(=O)/C=C/c4ccc(O)cc4)O[C@H](CO)[C@H]3OC(=O)/C=C/c3ccc(O)cc3)O[C@H]2C)[C@H](O)[C@H](O)[C@H]1O
inactive: Potency [1] | Potency [2] | outcome [3] inactive [at 11.6 µM] | activity change, negative = thiol reactive [4] 65.2% [at 11.5 µM] | activity, negative = inhibition [5] 1.58% [at 11.6 µM]

CC(C)=CCC/C(C)=C/CC/C(C)=C/CC[C@]1(C)CCc2cc(O)cc(C)c2O1
inactive: Potency [1] | Potency [2] | Potency [3] | Potency [4] | Potency [5]

C[C@H](NCc1ccc(OCc2ccccc2F)cc1)C(N)=O
inactive: Potency [1] | Potency [2] | Potency [3] | Potency [4] | Potency [5]

C=C1CC2C3(C)C(OC(C)=O)CC(=O)OC(C)(C)C3C(O)C(OC(C)=O)C2(C)C2C(=O)OC(C)C(=O)C12C (stereo not given)
inactive: Potency [1] | Potency [2] | Potency [3] | Potency [4] | Potency [5]

CC(C)C1(O[C@@H]2O[C@H](CO)[C@@H](O)[C@H](O)[C@H]2O)CC=C(CO)CC1 (stereo not given in full)
inactive: Potency [1] | Potency [2] | Potency [3] | Potency [5]
active: Potency [4] 11.7 µM

C/C(=C/CCC(CO)C1CCC2(C)C3CCC4C(C)(C)C(OC5OC(CO)C(O)C(O)C5O)CC(O)C45CC35CCC12C)COC1OC(CO)C(O)C(O)C1O (stereo not given)
inactive: Potency [1] | Potency [2] | Potency [3] | Potency [4] | Potency [5]

CCC(C)/C=C(C)/C=C/C1=CC2=C(Cl)C(=O)C(C)(OC(C)=O)C(=O)C2=CN1C1CCCCN(C(CCC(N)=O)C(=O)O)C1=O (stereo not given)
inactive: Potency [1] | Potency [2] | Potency [3] | Potency [5]
active: Potency [4] 0.446 µM

O=C(O)[C@H]1CCCC[C@H]1C(=O)N1CCc2ccccc2[C@H]1CN1C(=O)c2ccccc2C1=O
inactive: Potency [1] | Potency [2] | Potency [3] | Potency [4] | Potency [5]

C[C@@H]1O[C@@H](O[C@H]2[C@H](OC(=O)C34CCC5(C)C(=CCC6C7(C)CC(O)C(O[C@@H]8O[C@H](C(=O)O)[C@@H](O)[C@H](O)[C@H]8O)C(C)(C(=O)O)C7CCC65C)C3CC(C)(C)CC4O)O[C@H](C)[C@@H](O)[C@@H]2O)[C@H](O)[C@@H](O[C@@H]2OC[C@](O)(CO)[C@H]2O[C@@H]2O[C@H](CO)[C@@H](O)[C@H](O)[C@H]2O)[C@H]1O (stereo not given in full)
inactive: activity, negative = inhibition [1] -10.2% [at 9.52 µM] | activity change, negative = inhibition [2] -4.3% [at 9.73 µM] | activity change, negative = inhibition [3] -0.148% [at 11.6 µM] | activity change, negative = thiol reactive [4] 44.4% [at 11.5 µM] | activity, negative = inhibition [5] 0% [at 11.6 µM]

C=C1CC2C3(C)C(O)CC(=O)C(C)(C)C3C(OC(C)=O)C(OC(C)=O)C2(C)C2C(=O)OC(C)(C(=O)OC)C(=O)C12C (stereo not given)
inactive: Potency [1] | Potency [2] | Potency [3] | Potency [4] | Potency [5]
